Most compounds without a hit are left out; they make up all but 12% or so of the library.
AmpC detergent = AmpC beta-lactamase inhibition with detergent present; P00811; AmpC hydrolysis of nitrocefin, absorbance 480 nm, 0.01% Triton; Potency, µM (series often up to 114 µM), inactives show top-dose activity change, negative = inhibition, actives largely listed as inhibitors; hit rate 0.041% among 370,000;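 further: 0% = no-compound wells and -100% = no-enzyme wells; nearly all actives have a fitted effect of over 25% in size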
Target sequence (P00811 whole entry, looked up): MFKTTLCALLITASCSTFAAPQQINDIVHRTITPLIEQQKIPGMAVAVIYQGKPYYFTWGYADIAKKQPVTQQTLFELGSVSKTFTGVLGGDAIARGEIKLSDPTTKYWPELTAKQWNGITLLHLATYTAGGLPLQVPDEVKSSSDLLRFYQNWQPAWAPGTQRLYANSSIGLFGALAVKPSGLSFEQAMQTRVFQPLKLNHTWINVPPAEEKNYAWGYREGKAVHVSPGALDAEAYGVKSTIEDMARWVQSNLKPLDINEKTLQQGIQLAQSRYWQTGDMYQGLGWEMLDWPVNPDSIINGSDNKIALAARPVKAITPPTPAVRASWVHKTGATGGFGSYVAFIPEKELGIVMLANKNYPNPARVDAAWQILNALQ
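AmpC (5.3 nM in the dispensed reagent) in 20 mM phosphate pH 7.0 with 0.01% (detergent screen) or 0.0001% Triton X-100 was preincubated with compounds for 15 min at room temperature. Nitrocefin was then added from an 800 uM solution, and hydrolysis was followed at 480 nm.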
Pf growth 48h = P. falciparum growth inhibition at 48 hours (one generation); AID 504832; P. falciparum luciferase growth in erythrocytes, 48 h; Potency, µM (highest dose often 28.7 µM), for the others: at the highest dose activity change, negative = inhibition, hits mostly inhibitors; hit rate 5.9% among 310,000; further: on the % scale 0 is the no-effect control and ±100 the full control effect
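A one-generation exposure of luciferase-tagged malaria parasites in RPMI 1640/Albumax erythrocyte culture, 37 C and 5% CO2. Inhibition is inferred from decreased luminescence after adding detection reagent.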
AmpC no deterg = AmpC beta-lactamase inhibition without detergent; P00811; AmpC nitrocefin hydrolysis, absorbance 480 nm, 0.0001% Triton; Potency, µM (series often up to 57.1 µM), inactives show at the top dose activity change, negative = inhibition, most hits filed as inhibitors; hit rate 0.52% among 330,000;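 further: plate controls were no compound for no effect and no enzyme for full effect; nearly all actives have a fitted effect of over 20% in size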
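AmpC (5.3 nM in the dispensed reagent) in 20 mM phosphate pH 7.0 with 0.01% (detergent screen) or 0.0001% Triton X-100 was preincubated with compounds for 15 min at room temperature. Nitrocefin was then added from an 800 uM solution, and hydrolysis was followed at 480 nm.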
Pf growth 96h = P. falciparum growth inhibition at 96 hour, primary screen for plastid delayed-death inhibitors; Potency, µM (highest dose often 28.7 µM), without a hit: at the highest dose activity change, negative = inhibition, most hits filed as inhibitors; P. falciparum luciferase reporter growth, 96 h; hit rate 6.9% among 320,000; AID 504834; further: on the % scale 0 is the no-effect control and ±100 the full control effect
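Parasite growth measured via integrated firefly luciferase reporter in P. falciparum. Infected erythrocytes at 2% hematocrit, 0.05% parasitemia final were treated 96 hours at 37 C under 5% CO2, and luminescence was read.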
Sm TGR block = blocks Schistosoma mansoni thioredoxin glutathione reductase | Q962Y6 | purified TGR, DTNB reduction, TNB absorbance 405 nm | Potency, µM (top dose mostly 114 µM), for inactives: at the top dose activity change, negative = inhibition, hits mostly inhibitors | hit rate 3% among 360,000 | AID 485364; further: on the % scale 0 is the no-effect control and ±100 the full control effect; nearly all actives have a fitted effect of over 60% in size
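Kinetic colorimetric format: TGR-catalysed, NADPH-driven DTNB reduction monitored via TNB absorbance. Enzyme dispensed at 20 nM; compound exposure 15 min at room temperature before reaction start.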
SARS PLpro yeast = SARS-CoV PLP inhibition in yeast. Potency, µM (doses to about 32.9 µM), for inactives: top-dose activity, positive = growth rescue, hits mostly activators. S. cerevisiae expressing SARS-CoV PLpro, growth rescue. AID 485353. hit rate 0.19% among 330,000; calls by dose curve; further: 0% is about no effect; nearly all actives have a fitted effect of over 55% in size
The depositor's hits bear a star; ? = inconclusive; · = no result given; [ ] = remark or other dose. Unless noted, the call rests on the fitted dose curve; in most records, active means well fitted curve in the direction sought with a large enough effect; inconclusive means small, poorly fitted or top-dose-only effect, or another doubt; inactive means no such curve, though single readings can be large; an effect the other way counts as inactive or inconclusive. Potency means the concentration at half of the fitted maximal effect.

SMILES | AmpC detergent | Pf growth 48h | AmpC no deterg | Pf growth 96h | Sm TGR block | SARS PLpro yeast
Cc1cc(NC(=O)CCC(=O)N(Cc2ccc(F)cc2)C(C(=O)NC2CCCC2)c2ccco2)no1 (configuration not stated) | 2% | -28% | 33% | -1% | 4% | -3%
O=C(CSc1nnc(NC(=O)C2CC(=O)N(c3ccc(F)cc3)C2)s1)NCc1ccco1 (configuration not stated) | -6% | ? | -26% | ? | ? | -3%
COc1ccccc1CNC(=O)c1ccccc1C(=O)NC(C)(C)C(=O)NCc1ccccc1OC | -3% | 2% | 83% | 13µM* | -5% | 2%
Cc1ccc(-c2nc3c(c(SCC(=O)Nc4cccc(C(=O)O)c4)n2)Cc2cccc(C)c2O3)cc1 | -9% | -12% | -11% | 3% | -10% | -3%
CCOC(=O)c1ccc(NC(=O)C(CC)Sc2nc3ncccc3o2)cc1 (configuration not stated) | 2% | · | · | · | 0% | ·
O=C1NC(c2ccccc2)=C(c2nc3ccccc3s2)C(c2ccc(F)cc2)N1 (configuration not stated) | 5% | -52% | 10% | 13µM* | 5% | -9%
O=S(=O)(Nc1cccc(-c2nnco2)c1)c1ccc(F)cc1F | 4% | 13% | -22% | -1% | 3% | 0%
Cc1cc(NC(=O)c2cc(S(=O)(=O)N3CCCCC3)ccc2C)n(-c2ccccn2)n1 | -16% | 5% | -13% | ? | 20% | 5%
CCC1CCC(C(=O)NNC(=O)c2cc(-c3ccco3)[nH]n2)CC1 (configuration not stated) | 1% | -8% | -34% | -28% | 22µM* | 3%
CC(C)N(Cc1c(O)ccc2c(=O)c(-c3ccc(Cl)cc3)coc12)C(C)C | -17% | 0% | -58% | -13% | 40µM* | -7%
CON(C)C(=O)C[C@@H]1C[C@H](OC(=O)c2ccc([N+](=O)[O-])cc2)CN1C(=O)OC(C)(C)C | · | · | 152% | · | · | -2%
COc1ccc(NC(=O)/C=C/c2ccc(C)o2)cc1S(=O)(=O)N1CCOCC1 | ? | -1% | -13% | -3% | 18µM* | 5%
CCc1cc(=O)oc2cc(C)cc(OCC(=O)NC3CC3)c12 | -10% | 12µM* | -11% | ? | -2% | 14%
O=C(Cc1coc2ccc3ccccc3c12)N1CCN(c2ncccn2)CC1 | 1% | ? | 30% | 8.3µM* | 0% | 2%
O=S(=O)(c1cc(O)ccc1O)c1cccc2c(S(=O)(=O)c3cc(O)ccc3O)cccc12 | -10% | 10µM* | 20µM* | 13µM* | 11µM* | -7%
CCCCn1c(=O)[nH]c(=O)c2c1nc(-c1ccccc1OC(F)F)n2C | -1% | -14% | -4% | -17% | ? | 3%
COc1ccc(-c2c(C#Cc3ccsc3)c3cc(-c4ccc5cc[nH]c5c4)ccc3n2C)cc1 | · | · | -24% | · | · | 4%
COc1ccccc1NS(=O)(=O)c1ccc(Cl)c(NC(=S)NC(=O)C2CCCC2)c1 | ? | -5% | -28% | -8% | -13% | -8%
COc1ccc(/C=C/C(=O)c2ccc([N+](=O)[O-])o2)cc1OC | -15% | 12µM* | 1% | ? | 6.3µM* | 3%
O=C(COC(=O)CCSc1ccccc1Cl)NCc1ccco1 | -4% | 3%[5.75 µM] | -5%[2.29 µM] | 90% | 40µM* | 1%
COc1ccc2c(c1)c1c(c(=O)n(-c3ccc(C)cc3)c(=O)n1CC(=O)Nc1cc(C)ccc1C)n2C | -2% | · | · | · | -2% | ·
C=CCn1c(SCn2nnc3ccccc3c2=O)nc2scc(-c3cccs3)c2c1=O | 7% | 14% | -4% | 2.9µM* | -1% | 11%
Cc1nc2ccccc2c(=O)n1/N=C/c1ccc(O)c(O)c1O | ? | 0% | -38% | 23% | 45µM* | -2%
CSCC(=O)N1CCCC(CO)(Cc2ccccc2C)C1 (configuration not stated) | -1% | 30% | 37% | ? | 1% | -2%
CC1(C(=O)N/N=C/c2ccc3c(c2)OCO3)CC1(Br)Br (configuration not stated) | -4% | 11% | -18% | 5.2µM* | 3% | 0%
CCc1ccc(S(=O)(=O)c2nnn3c2nc(N2CCOCC2)c2sccc23)cc1 | -7% | · | · | · | 0% | ·
